Here are results for 11 molecules from PubChem BioAssay (Tox21).

Test [1] in a line: qHTS assay to identify small molecule antagonists of the glucocorticoid receptor (GR) signaling pathway - cell viability counter screen (AID 720693). Note: nearly all actives have a fitted effect of over 55% in size. Note: potency is the fitted concentration of half-maximal effect. For orientation: qHTS replaces the single test concentration by a dilution series.
A short description of test [2]: qHTS assay for identifying genotoxic compounds that show differential cytotoxicity against isogenic chicken DT40 cell lines with known DNA damage response pathways - wild type cell line (AID 743012). Note: nearly all actives have a fitted effect of over 60% in size. Note: potency is the fitted concentration of half-maximal effect. The method in brief: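 Wild type DT40, 300 cells/well, ~0.5 h settle at 37 C/5% CO2; compounds in DMSO added by pintool; 40 h at 37 C/5% CO2; CellTiter-Glo, 30 min RT; luminescence.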

Test [3] can be described thus: qHTS assay to identify small molecule antagonists of the androgen receptor (AR) signaling pathway - cell viability counter screen (AID 743033; note: nearly all actives have a fitted effect of over 45% in size; note: potency is the fitted concentration of half-maximal effect).
Test [4] in a line: qHTS assay to identify small molecule antagonists of the androgen receptor (AR) signaling pathway using the MDA cell line - cell viability counter screen (AID 743041; note: nearly all actives have a fitted effect of over 45% in size). The method in brief:
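Same-well cytotoxicity was assessed by CellTiter-Fluor in MDA-kb2 AR-luc cells after 16 h of compound treatment under R1881 agonism.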

Test [5] can be described thus: qHTS assay to identify small molecule antagonists of the thyroid receptor (TR) signaling pathway - cell viability counter screen (AID 743064). Note: nearly all actives have a fitted effect of over 50% in size. Note: potency is the fitted concentration of half-maximal effect. In outline:
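GH3.TRE-Luc cells, 4 h pre-plating; cpd + T3 1 nM final; 37 °C 23.5 h; CellTiter-Fluor 30 min; fluorescence read.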

A short description of test [6]: qHTS assay to identify small molecule antagonists of the thyroid receptor (TR) signaling pathway (AID 743065). Note: nearly all actives have a fitted effect of over 55% in size. Note: potency is the fitted concentration of half-maximal effect. In outline:
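GH3.TRE-Luc rat pituitary cells (two TREs driving luciferase) were dosed with compound, then stimulated with 1 nM T3 (final) for 23.5 h at 37 C. ONE-Glo luminescence was the read-out, with CellTiter-Fluor fluorescence as the cytotoxicity counter-screen.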

Test [7] relates to thyroid hormone receptor (rat, GH3 cells). As to the kind of experiment: qHTS assay to identify small molecule agonists of the thyroid receptor (TR) signaling pathway (AID 743066; calls by dose curve).
For test [8], the target named is Estrogen receptor (Homo sapiens) (UniProt P03372). As to the kind of experiment: qHTS assay to identify small molecule antagonists of the estrogen receptor alpha (ER-alpha) signaling pathway (AID 743069; active = well fitted curve in the direction sought with a large enough effect in the signal ratio in the repeat runs, not every such curve was filed as active; the % refers to the signal ratio). The method in brief:
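Reporter cells (ER-alpha-bla, HEK293 background) are conditioned overnight in stripped-serum medium (2% charcoal-stripped FBS). Compound and 17beta-estradiol exposure runs 18 hr at 37C, 5% CO2.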

Test [9] is described as follows: qHTS assay to identify small molecule antagonists of the estrogen receptor alpha (ER-alpha) signaling pathway - cell viability counter screen (AID 743074; calls by dose curve;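 note: HEK293 cells carrying ER-alpha-UAS-bla reporter stimulated with 17beta-estradiol; nearly all actives have a fitted effect of over 45% in size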; note: potency is the fitted concentration of half-maximal effect).
In test [10] the target is Estrogen receptor (Homo sapiens) (UniProt P03372). As to the kind of experiment: qHTS assay to identify small molecule agonists of the estrogen receptor alpha (ER-alpha) signaling pathway (AID 743075; calls by dose curve;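 note: HEK293 GripTite cells with ER-alpha and UAS-driven beta-lactamase reporter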).
Sequence of Estrogen receptor (Homo sapiens) (P03372 whole entry, looked up): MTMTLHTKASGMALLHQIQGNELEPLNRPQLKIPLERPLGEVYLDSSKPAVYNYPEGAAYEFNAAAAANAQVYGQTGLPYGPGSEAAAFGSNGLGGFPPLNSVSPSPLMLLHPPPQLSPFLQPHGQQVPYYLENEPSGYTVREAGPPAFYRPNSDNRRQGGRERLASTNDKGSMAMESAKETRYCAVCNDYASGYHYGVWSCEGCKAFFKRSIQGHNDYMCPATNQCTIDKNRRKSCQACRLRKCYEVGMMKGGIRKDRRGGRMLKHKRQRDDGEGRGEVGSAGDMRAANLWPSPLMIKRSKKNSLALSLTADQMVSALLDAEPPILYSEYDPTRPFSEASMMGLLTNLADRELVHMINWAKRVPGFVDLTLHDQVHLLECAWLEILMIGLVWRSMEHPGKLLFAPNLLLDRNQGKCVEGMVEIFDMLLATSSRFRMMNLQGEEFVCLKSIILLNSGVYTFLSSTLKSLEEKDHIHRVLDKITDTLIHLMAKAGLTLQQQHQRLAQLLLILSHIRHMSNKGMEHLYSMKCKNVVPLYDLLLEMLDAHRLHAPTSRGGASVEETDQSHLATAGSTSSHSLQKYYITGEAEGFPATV
The target is the same in test [11]. As to the kind of experiment: qHTS assay to identify small molecule agonists of the estrogen receptor alpha (ER-alpha) signaling pathway using the BG1 cell line (AID 743079). Note: nearly all actives have a fitted effect of over 20% in size. Note: potency is the fitted concentration of half-maximal effect. Conditions: BG1Luc4E2 cells, ERE-luciferase agonist, 22 h; activation: at 70.3 µM (top of the series) unless noted.
Test [12] is described as follows: qHTS assay to identify small molecule antagonists of the estrogen receptor alpha (ER-alpha) signaling pathway using the BG1 cell line (AID 743080; calls by dose curve;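 note: BG1 cells stimulated with 17beta-estradiol alongside compound; nearly all actives have a fitted effect of over 25% in size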; note: potency is the fitted concentration of half-maximal effect). The method in brief: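 Quantitative HTS on the Tox21 10K library: BG1 cells with endogenous ER-alpha and ERE-luciferase reporter, 17beta-estradiol stimulation, 21.5 h compound exposure, luminescence endpoint with parallel fluorescence cytotoxicity counter-read.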

The nature of test [13]: qHTS assay to identify small molecule antagonists of the estrogen receptor alpha (ER-alpha) signaling pathway using the BG1 cell line - cell viability counter screen (AID 743081).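 Note: compound given together with 17beta-estradiol as the ER stimulus; nearly all actives have a fitted effect of over 45% in size.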
Test [14] addresses Aromatase (Homo sapiens) (UniProt P11511). Put plainly: qHTS assay to identify aromatase inhibitors (AID 743083). Note: nearly all actives have a fitted effect of over 55% in size. Note: potency is the fitted concentration of half-maximal effect.
Test [15] can be described thus: qHTS assay for identifying genotoxic compounds that show differential cytotoxicity against isogenic chicken DT40 cell lines with known DNA damage response pathways - Rad54/Ku70 mutant cell line (AID 743015). Note: nearly all actives have a fitted effect of over 60% in size. Note: potency is the fitted concentration of half-maximal effect.

SMILES strings stand for the structures. Several values for one entry are separate records, joined by “and”; a condition that tells them apart may be missing. Identical values can stand only once. Inconclusive results are not listed. More than one record can exist for a structure, and the calls need not agree. Activity calls are given as the source filed them. Unless noted, calls come from the whole dose curve; as a rule, active = well fitted curve in the direction sought with a large enough effect in the repeat runs; inconclusive = weak or mixed curves; inactive = no such curve, though single readings can be large; an effect the other way counts as inactive or inconclusive.

Sequence of Aromatase (Homo sapiens) (P11511 whole entry, looked up): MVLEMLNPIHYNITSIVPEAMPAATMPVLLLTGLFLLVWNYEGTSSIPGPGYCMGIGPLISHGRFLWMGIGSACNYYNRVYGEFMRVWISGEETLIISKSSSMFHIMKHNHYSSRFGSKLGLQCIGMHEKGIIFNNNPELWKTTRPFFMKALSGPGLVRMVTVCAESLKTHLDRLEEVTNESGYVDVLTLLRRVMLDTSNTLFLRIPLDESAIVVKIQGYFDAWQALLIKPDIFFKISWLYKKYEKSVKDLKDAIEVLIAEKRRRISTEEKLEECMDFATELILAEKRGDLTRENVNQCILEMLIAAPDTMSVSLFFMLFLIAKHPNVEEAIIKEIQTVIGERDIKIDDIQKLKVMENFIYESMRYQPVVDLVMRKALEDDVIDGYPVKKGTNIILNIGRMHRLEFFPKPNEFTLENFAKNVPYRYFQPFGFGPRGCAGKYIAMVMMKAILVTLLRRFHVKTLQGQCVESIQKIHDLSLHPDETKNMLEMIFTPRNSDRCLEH

For `CSc1nc(NC(C)C)nc(NC(C)C)n1`, the Potency entry in test [1], in test [2], in [3], in test [4], in test [5] and in test [6] was “inactive” in each case. For the same molecule, the Potency entry in test [7], in test [8], in test [9], in test [10], in test [11] and in [12] was “inactive” in each case. For the same molecule, the Potency entry in [13] and in test [14] was “inactive” each time.

Turning to `COc1ccc(O)c(C(C)(C)C)c1`, the Potency result in test [1], in test [2], in test [15], in test [3], in test [4] and in [5] was “inactive” each time. For the same molecule, the Potency result in [6], in [7], in test [8], in test [9], in test [10] and in test [11] was “inactive” in each case. Moreover, the Potency result in [12], in [13] and in [14] was “inactive” each time.

`c1ccc2c(c1)Nc1ccccc1S2`: the Potency entry in test [1], in [3], in test [4], in [5], in test [6] and in test [7] was “inactive” in each case. Further, the Potency entry in test [8], in test [9], in [10], in test [12], in test [13] and in [14] was “inactive” in each case. Besides, the Potency is 40.9 µM (active) in test [15]; 26.6 µM (active) and 38.6 µM (active) in test [11].

Take `CCOS(=O)(=O)OCC`: the Potency entry in test [1], in test [2], in test [15], in [3], in test [4] and in test [5] was “inactive” throughout. Besides, the Potency entry in test [6], in test [7], in [8], in test [9], in test [10] and in [11] was “inactive” in each case. Besides, the Potency entry in test [12], in test [13] and in test [14] was “inactive” each time.

As to `CCCCCCCCCc1ccc(O)cc1`, the Potency was 30.9 µM (active) in test [15]; 39 µM (active) in test [5]; 30.9 µM (active) in [6]; 6.93 µM (active) in test [11]; 49.1 µM (active) in test [14]. Further, the Potency result in [4], in test [7], in [8], in [10], in test [12] and in [13] was “inactive” throughout.

In the case of `CC1CC(=O)O1` (stereo unspecified), the Potency result in test [1], in test [2], in test [15], in [3], in [4] and in [5] was “inactive” throughout. For the same molecule, the Potency entry in [6], in test [7], in test [9], in test [13] and in test [14] was “inactive” each time.

With `CCCCCCCCCC(CC)c1ccc(S(=O)(=O)O)cc1` (stereo unspecified), the Potency result in test [2] is “inactive and 18.8 µM (active)”; in test [15], “inactive and 30.6 µM (active) and 47.2 µM (active)”; in test [9], “inactive and 43.6 µM (active)”. Further, the Potency entry in test [3], in test [4], in test [7] and in [13] was “inactive” each time.

With `CC(C)(O)C(=O)Nc1ccc([N+](=O)[O-])c(C(F)(F)F)c1`, the Potency entry in [1], in test [5], in test [7], in [9], in test [10] and in test [14] was “inactive” in each case. Besides, the Potency was 55.6 µM (active) and 5.62 µM (active) in test [2]; 19.7 µM (active) and 5.01 µM (active) in test [15]; 62.4 µM (active) in test [6]; 55.6 µM (active) in test [12].

Take `CC(O)CN(CC(C)O)CC(C)O` (stereo unspecified): the Potency result in test [1], in [2], in [15], in test [3], in test [4] and in test [5] was “inactive” in each case. The Potency result in [6], in [7], in test [9], in test [13] and in [14] was “inactive” each time.

Consider `O=C1C(Cl)=C(Cl)C(=O)c2ccccc21`, for which the Potency in test [1] was 21.9 µM (active) and 19.5 µM (active); in test [2], 2.18 µM (active) and 486 nM (active); in test [15], 2.18 µM (active) and 545 nM (active); in test [3], 4.91 µM (active) and 7.76 µM (active); in [5], 30.7 µM (active) and 5.45 µM (active); in test [6], 3.07 µM (active) and 3.44 µM (active). Moreover, the Potency in test [9] is 43.8 µM (active) and 54.9 µM (active); in test [12], 30.7 µM (active) and 54.5 µM (active); in test [14] it was 2.18 µM (active) and 3.86 µM (active). For the same molecule, the Potency entry in [4], in test [7] and in [13] was “inactive” throughout.

Regarding `CCNc1nc(Cl)nc(NC(C)(C)C#N)n1`, the Potency entry in test [1], in test [2], in [15], in test [3], in test [4] and in test [5] was “inactive” throughout. Besides, the Potency entry in [6], in test [7], in test [9], in test [13] and in test [14] was “inactive” in each case.
